These results are taken from PubChem BioAssay (NCI).

Common to all, as to assay: NCI-60 one-dose screen, 48 h (100 = growth as untreated, 0 = no growth, -100 = all killed)
Common to all, as to details: 10 µM unless noted

The subject of assay [1] is HCT-15 colon.
Assay [2] has as its system HT29 colon.
In assay [3] the test system is SNB-75 CNS.
Assay [4] deals with SNB-19 CNS.
Assay [5] has as its system U251 CNS.
The test system of assay [6] is PC-3 prostate.
Assay [7] has as its system SK-MEL-5 melanoma.
Assay [8] deals with UACC-62 melanoma.
Assay [9] relates to LOX IMVI melanoma.
The test system of assay [10] is SK-MEL-28 melanoma.

About 83,000 compounds went through this panel and 20% of them were active in at least one assay; those are over-represented in the sample as a whole.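 Values shown are percent growth following 48 h exposure of cells in 96-well plates to a single concentration of compound; below 10 was considered active.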 Values without a mark were called inactive. The source made the active and inactive calls.

In the case of `CC(C)[C@H](CN)NC[C@H](C)NS(=O)(=O)c1ccc(C(C)(C)C)cc1`, the growth in [1] was 99.3%; in assay [2], 65.5%; in [3], 84.2%; in assay [4] it was 111%; in [5], 87.1%; in assay [6], 83.5%. The figures for the growth in assay [7], in [8] and in assay [9] were 86.8%, 111% and 99.9%, respectively.

`N#Cc1nc(-c2cccc(Br)c2)cc(-c2ccc(Nc3nc(N4CCCCC4)nc(N4CCCCC4)n3)cc2)c1N`: the growth in [1] was -39% (active); in assay [2], -24.6% (active); in [3], -45.1% (active); in assay [4] it was 52.7%; in assay [5], -15.8% (active); in assay [6], 12%. Besides, the values for the growth in [7], in assay [8] and in [9] were -49.3% (active), -35.9% (active) and -95.7% (active), respectively.

Turning to `Clc1cn2cc(-c3ccc(Cl)c(Cl)c3Cl)nc2s1`, the growth in [1] is 93.9%; in [2] it was 112%; in assay [3], 91.4%; in [4] it was 99.8%; in [5] it was 102%; in assay [6], 99.9%. Also, the growth is 100% in [7], 96.3% in assay [8] and 99.3% in [9].

With `Fc1ccc2c(CN3CCO[C@H](COc4cccc(Cl)c4)C3)c[nH]c2c1`, the growth in assay [1] is 59.1%; in [2] it was 47.4%; in [3] it was 59%; in assay [4] it was 56.8%; in [5] it was 44.7%; in [6] it was 36.7%. Besides, the growth in [7] is 63.4%; in assay [8] it was 60.2%; in [9] it was 45.9%.

With `COc1cc(C)c2c(=O)c3c(oc2c1)C(=O)c1c(O)c(OC)cc(O)c1C3=O`, the growth in assay [1] is 5.54% (active); in [2], 68.1%; in assay [3] it was -13.2% (active); in assay [4], 20.2%; in [5], 10.8%; in assay [6], -8.33% (active). Further, the results for the growth in assay [7], in [8] and in [9] were -43.8% (active), 22.5% and 3.56% (active), respectively.

In the case of `CN1CCN(Cc2ccc(NC(=O)c3cnc(F)c(C#Cc4cnc(N)c5ncccc45)c3)cc2C(F)(F)F)CC1`, the growth in assay [1] was 14.9%; in [2] it was 6.84% (active); in assay [3], 32.7%; in assay [4], 52.8%; in assay [5], 20.8%; in assay [6], 29.9%. For the same compound, the growth in assay [7] is 8.81% (active); in assay [8], -4.67% (active); in assay [9], 1.54% (active).

Turning to `COc1cccc2nc(Nc3cccc(NC(=O)c4ccc(N5CCN(C)CC5)c(C(F)(F)F)c4)c3)ccc12`, the growth was -10.4% (active) in assay [1]; -67.7% (active) in assay [2]; -7.68% (active) in assay [3]; 48.4% in [4]; -24.6% (active) in assay [5]; 22% in assay [6]. The growth was 48.8% in assay [7], -38.4% (active) in assay [8] and -96.7% (active) in [9].

As to `COc1ccc2[nH]c(C(=O)OCc3ccc4c(Br)cc(Br)c(O)c4n3)cc2c1`, the growth in assay [1] was -62.1% (active); in [2], -73.6% (active); in [3], -75.5% (active); in [4] it was 43.1%; in assay [5], -28.3% (active); in assay [6] it was -64.9% (active). For the same compound, the growth is -89.6% (active) in assay [7], -79.5% (active) in assay [8] and -95.4% (active) in [9].

In the case of `C[C@]12CCc3nc(Nc4ccc(O)cc4)sc3C1=CC[C@@H]1[C@@H]2CC[C@]2(C)/C(=N/NC(N)=S)CC[C@@H]12`, the growth in [1] was -48% (active); in assay [2], -47.6% (active); in assay [3], -2.86% (active); in [4], -13.1% (active); in assay [5] it was -70.3% (active); in assay [6], -33.7% (active). Also, the growth is -61.2% (active) in assay [7], -74.8% (active) in assay [8] and -52.5% (active) in assay [9].

With `CC[C@H](Nc1nc(N)nc(C2CC2)c1C#N)c1nc2cccc(NCc3ccc(C(=O)NO)cc3)c2c(=O)n1-c1ccccc1`, the growth in assay [1] is 19%; in [2], 13.4%; in assay [3], -2.59% (active); in assay [4], 7.25% (active); in assay [5] it was -4.25% (active); in [6] it was 10.1%. Further, the growth is -29.5% (active) in assay [7], -19% (active) in assay [8] and -89.2% (active) in assay [9].

Take `CCN(CC)CCCC(C)Nc1cnc(C(=O)Nc2ccc(Cl)c3cccnc23)cn1` (stereo not drawn): the growth in [1] was 3.73% (active); in assay [2] it was -49.4% (active); in [3] it was 41.7%; in assay [4] it was 49.6%; in assay [5] it was -35.3% (active); in assay [6], 39.4%. Also, the figures for the growth in assay [7], in [8] and in assay [9] were -3.7% (active), -52.4% (active) and -83.9% (active), respectively.

`Oc1c(C(c2ccc(F)cc2)N2CCCCC2)ccc2cncnc12` (stereo not drawn): the growth is 26% in assay [1]; 13.5% in assay [2]; 7.45% (active) in assay [3]; 11.1% in [4]; 1.52% (active) in [5]; 10.6% in assay [6]. In addition, the growth in [7] was -19.7% (active); in [8] it was -0.545% (active); in assay [9], 7.17% (active).

Take `CC(=O)Nc1nonc1-c1nc2ccccc2n1Cc1ccc(C(C)(C)C)cc1`: the growth in [1] is 90.4%; in [2] it was 74.1%; in assay [3], 50.2%; in assay [4], 80.1%; in [5], 75.7%; in [6] it was 28.6%. For the same compound, the growth in [7] is 79.9%; in assay [8], 81.6%; in assay [9] it was 63%; in assay [10], 101%.

With `CC(=O)N[C@@H](CCC(N)=O)C(=O)O`, the growth is 113% in assay [1]; 95.6% in assay [2]; 69.2% in assay [3]; 126% in assay [4]; 102% in [5]; 74.5% in [6]. In addition, the growth in assay [7] was 101%; in assay [8] it was 98.2%; in [9] it was 91.4%; in [10], 101%.
